Screening data as filed in PubChem.
NIH3T3 tox = cytotoxic compounds in NIH 3T3 cells | NIH 3T3 viability, CellTiter-Glo ATP luminescence, 48-72 h | Potency, µM (series often up to 96.7 µM), actives largely listed as inhibitors | 4.3% of 94,000 active | AID 1345082; note: nearly all actives have a fitted effect of over 55% in size
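Viability of NIH 3T3 cells after 48 or 72 hr compound treatment at 37 °C was assessed by CellTiter-Glo, with luminescence imaged following a 10 min room-temperature step.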
Luciferase inh = Photinus pyralis luciferase inhibition. P08659. purified P. pyralis luciferase, luminescence, biochemical. Potency, µM (top dose mostly 115 µM), usual class: inhibitors. 2.5% of 76,000 active. AID 1347043; note: nearly all actives have a fitted effect of over 65% in size
Target sequence (P08659 whole entry, looked up): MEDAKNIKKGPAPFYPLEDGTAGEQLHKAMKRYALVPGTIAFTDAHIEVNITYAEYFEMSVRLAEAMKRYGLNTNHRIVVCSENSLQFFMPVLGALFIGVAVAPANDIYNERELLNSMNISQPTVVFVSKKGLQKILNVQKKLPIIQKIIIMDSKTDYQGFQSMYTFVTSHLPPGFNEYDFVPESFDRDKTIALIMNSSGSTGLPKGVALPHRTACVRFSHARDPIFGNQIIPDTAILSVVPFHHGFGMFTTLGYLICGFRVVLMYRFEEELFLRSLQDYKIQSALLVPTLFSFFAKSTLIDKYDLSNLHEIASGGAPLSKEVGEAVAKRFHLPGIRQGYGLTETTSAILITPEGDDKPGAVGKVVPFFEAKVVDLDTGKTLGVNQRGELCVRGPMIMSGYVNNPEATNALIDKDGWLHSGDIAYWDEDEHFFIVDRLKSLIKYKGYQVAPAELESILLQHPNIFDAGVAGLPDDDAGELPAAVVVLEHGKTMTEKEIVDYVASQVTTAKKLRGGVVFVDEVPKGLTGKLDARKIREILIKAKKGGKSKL
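Cell-free enzyme assay, 10nM P. pyralis luciferase, luciferin and ATP each at 10uM. Inhibition profiled over a 6-point titration, read as luminescence.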
NPR1 antag = antagonists of human natriuretic peptide receptor Npr1; P16066; HEK293 hNpr1 GloSensor cGMP, ANP-stimulated luminescence; 1.6% of 76,000 active; AID 1347048; Potency, µM (series often up to 46.3 µM), usual class: inhibitors; calls by dose curve; note: nearly all actives have a fitted effect of over 60% in size
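HEK293 cells stably expressing human Npr1 and cGMP GloSensor pGS-40F, loaded 2 h with 2% GloSensor reagent, given compound 30 min at room temperature. Luminescence read before and 20 min after 0.1 nM hNppA.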
HEK293 tox = cytotoxic compounds in HEK 293 cells. 6.6% of 94,000 active. Potency, µM (top dose mostly 115 µM), most hits filed as inhibitors. HEK 293 viability, ATP luminescence (CellTiter-Glo), 48-72 h; note: nearly all actives have a fitted effect of over 60% in size
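Read-out: CellTiter-Glo ATP luminescence. Cells: HEK 293, 250 cells/well. Exposure: 48 or 72 hr, 37 degree Celsius.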
A number is an active result; n = inactive; u = inconclusive; x = not tested or not shown. The list is not random: actives were taken first. Their share in the collection is about 11%. Unless noted, calls come from the whole dose curve; as a rule, active = well fitted curve in the direction sought with a large enough effect; inconclusive = small, poorly fitted or top-dose-only effect, or another doubt; inactive = no such curve, though single readings can be large; an effect the other way counts as inactive or inconclusive.

SMILES	NIH3T3 tox	Luciferase inh	NPR1 antag	HEK293 tox
O=C(NCc1cccc(Cl)c1)c1ccc2oc(-c3cccnc3)nc2c1	u	x	x	n
CN(C)C(=O)c1cccn2cncc12	n	n	n	n
c1ccc(NCC2CN(Cc3ccccn3)CC23CN(c2ccccc2)C3)cc1 (stereo not drawn)	u	n	n	79µM
CNC(C)c1cccc(F)c1 (stereo not drawn)	n	x	x	n
CNC(=O)c1cn2cc(-c3cccc(C(F)(F)F)c3)sc2n1	u	x	x	28µM
Cc1ccc(S(=O)(=O)N[C@H]2C[C@@H](c3nc(-c4ccccc4)no3)N(C)C2)cc1	n	u	n	u
Cc1nc2c(NC(=O)Nc3cccc(C(F)(F)F)c3)cccn2n1	u	u	n	35.5µM
O=C(c1ccnc(-c2nnc3ccc(Nc4ccccc4)nn23)c1)N1CCCCC1	u	n	n	u
CN(C)CCOCC1(C)COc2ccc(C(=O)Nc3ccc4[nH]ccc4c3)cc2N1 (stereo not drawn)	u	50.1µM	n	u
CC(C)CCN1CCOc2cc([S+](=O)([O-])Nc3nncs3)ccc2C1	31.6µM	n	n	n
CN(c1ccccc1)c1cc(=O)c2ccnc(-c3ccnn3C)c2o1	35µM	n	n	u
O=C1CCCCC(C(=O)NCCCN2CCc3ccccc3C2)N1 (stereo not drawn)	n	n	n	n
Cc1noc2c(NCC3CCOCC3)cc(-c3cccnc3)nc12	u	n	n	n
COCCS(=O)(=O)c1ncc(CN2CC[C@@H]3CCCC[C@H]3C2)n1Cc1ccccc1	u	n	n	45µM
COc1ccccc1-c1cccc(CN)c1	126µM	x	x	100µM
COc1ccccc1CN1CCCn2nc(C)c(-c3cnccc3C)c21	45µM	n	u	40µM
CC(C)CCN1CCOc2cc([S+](=O)([O-])Nc3cccnc3)ccc2C1	28.2µM	n	n	u
COC(=O)[C@H]1CN(C(=O)N2CCOCC2)CCN1C(C)=O	n	n	n	n
COc1cccc(-c2cc(C(=O)NCc3ccccn3)c3cnn(C)c3n2)c1	u	x	x	79µM
Cc1noc2c(NC(C)C)cc(-c3cccnc3)nc12	40µM	n	n	n
Cc1cc(CNC(=O)c2ccncc2)c2[nH]c(-c3ccccc3)c(C)c2c1	32µM	u	11µM	14µM
COCc1ncc(C)n1CCNC(=O)c1c(C)noc1C	n	n	n	n
CS(=O)(=O)N1CCC(OC2CCN(C(=O)Nc3ccc4c(c3)OCCO4)CC2)CC1	n	35.5µM	n	n
CCn1cc(CN(C)C(=O)CCc2nc(-c3ccccc3OC)no2)cn1	n	n	n	n
COc1ccc(CN2CC(Oc3ccc(F)cc3F)C2)cc1	n	x	x	u
SMILES	NIH3T3 tox	Luciferase inh	NPR1 antag	HEK293 tox
Cn1cc(CN2CCN(C(=O)c3ccsc3)CC2)ccc1=O	u	n	n	n
CN1CCCC2(C1)CN(Cc1cccnc1)c1ccc(C(=O)Nc3ccccc3)cc12 (stereo not drawn)	89.1µM	n	n	u
COc1ccc(S(=O)(=O)NC[C@@H]2C=C(C)[C@H](CC(=O)NCc3ccc(C#N)cc3)C[C@H]2C(C)C)cc1	25.1µM	n	n	u
Cc1ccc(S(=O)(=O)NC[C@H]2OC[C@@H](NCc3ncc[nH]3)[C@@H]2O)cc1	n	n	n	n
CN(C)CCNC(=O)Cc1c[nH]c2ncc(-c3ccccc3)cc12	u	n	n	112µM
COc1cccc(CC(=O)N2CCCC(c3nc(-c4ccccc4)no3)CCNC(=O)CC2)c1 (stereo not drawn)	n	u	n	n
Cc1ccc(NC(=O)N2CCc3c(C(=O)NCCCN4CCCC4=O)cccc32)cc1	u	0.282µM	1.41µM	44.7µM
Cc1cccc(-c2ccccc2CN)c1	n	x	x	n
COc1ccc(Nc2ccnc(N3CCN(C(=O)c4cccc(OC)c4)CC3)n2)cc1	25µM	x	x	16µM
CSc1cccc(NC(=O)c2ccc3c(c2)N(C)C2CCCCCN2C3=O)c1 (stereo not drawn)	31.6µM	u	n	17.8µM
COc1ccc(-c2noc([C@@H]3C[C@H](NS(=O)(=O)c4ccc(OC)cc4)CN3C)n2)cc1	u	22µM	u	40µM
COc1ccccc1CN1CC[C@H](CNC(=O)C2CC2)[C@H](N(C)C)C1	n	n	n	n
COc1ccc(Nc2cc(-c3ccccc3OC)nc3c(C)noc23)cc1OC	20µM	n	n	u
Cc1cccc(-c2cccc(CN3CCC(NC(=O)NC4CCCC4)CC3)c2)c1	u	x	x	n
Cc1ccc(CNC(=O)c2ccc3c(c2)CN(Cc2cccc(F)c2F)CCO3)cc1	u	n	n	79µM
CCc1nc(-c2c3n(c(=O)n(Cc4c(F)cccc4Cl)c2=O)CCCC3)no1	u	n	n	n
CC(C)NS(=O)(=O)c1ccc2c(c1)nc(-c1cc(C(C)(C)C)[nH]n1)n2C(C)C	u	n	n	44.7µM
Cc1cn2nc(C(=O)Nc3ccc(OC(F)(F)F)cc3)cc2c(N2CCSCC2)n1	u	n	n	u
COc1ccc(-n2nc(C)c([C@@H]3C=C[C@@H](NCc4ccc(N(C)C)cc4)C3)c2C)cc1	u	22µM	u	u
CCCn1cnc2c1CN(S(=O)(=O)c1ccc(F)cc1)[C@H](C(=O)OC)C2	n	n	n	n
COc1ccccc1-c1ccc(CN2CCCCC2C(=O)NCCc2ccccc2)cc1 (stereo not drawn)	39.8µM	x	x	39.8µM
O=C(Cc1cccc(Cl)c1)NC1CCC(Cc2cccc(-c3cccs3)c2)CC1 (stereo not drawn)	n	x	x	u
Cc1ccc(N2C(=S)N[C@H]3[C@@H](O)[C@H](O)C[C@@H](C(=O)NCc4cccs4)[C@H]32)cc1Cl	u	u	n	79.4µM
O=C(NC1CCCN(c2ccnc3ccnn23)C1)c1ccncc1 (stereo not drawn)	n	x	x	u
O=C(Cc1c(F)cccc1Cl)N1C[C@@H](CO)[C@H](c2ccccn2)C1	n	n	n	n
SMILES	NIH3T3 tox	Luciferase inh	NPR1 antag	HEK293 tox
c1ccc2c(CN3CCC[C@H]3c3nc(-c4ccc(OC5CCCCC5)nc4)no3)c[nH]c2c1	31.6µM	n	n	35.5µM
CC1=NS(=O)(=O)N(C)C=C1C(=O)O	n	n	n	n
Cc1nc(CC2CCN(C(=O)Nc3ccc4c(c3)OCCO4)CC2)n[nH]1	n	44.7µM	n	n
Cn1cnc(S(=O)(=O)N2CCC(c3noc(-c4cnccn4)n3)C2)c1 (stereo not drawn)	n	n	n	n
COCCOc1ccc(-c2noc([C@@H]3CCCN3Cc3c[nH]c4ccccc34)n2)cn1	n	n	n	u
Cc1ccc(OCc2nc(C3CCN(C(=O)NCc4ccc(F)cc4)CC3)no2)cc1	n	n	u	u
